This is an account of results in PubChem BioAssay.

Calls of active or inactive are those of the source.

The subject of test [1] is Plasmodium falciparum Sir2 (PF13_0152, Sir2A). Nature of the test: pfSir2 binders on small-molecule microarrays, primary screen, biochemical, small-molecule microarray, 635 nm fluorescence (AID 1098).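 Also: score merges spot fluorescence intensity with its signal-to-noise ratio.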 The conditions noted are these: small-molecule microarray binding, fluorescence 635 nm; higher = more signal.
The nature of test [2]: small-molecule microarray binders of probe aDKK1, primary screen, biochemical, biotinylated probe, 635/667 nm fluorescence (AID 1099).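 Also: score merges 667nm spot fluorescence with signal to noise across triplicate slides.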 The conditions noted are these: higher = more signal.
Test [3] is described as follows: small-molecule microarray binders of probe aCHRDL2, primary screen, biochemical, biotinylated probe, 635/667 nm fluorescence (AID 1100). The conditions noted are these: higher = more signal.
Test [4] is described as follows: splicing luciferase reporter signal modulators, primary screen, spliceosome inhibition project, cell-based, HEK293, splice +/- reporter (AID 1101).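 Also: HEK293 cells carrying a splicing-competent luciferase reporter gene; test concentration not given here.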 The following applies: luminescence, 24 h, higher = more signal, called active from +8 up or from −8 down.
In test [5] the target is Fibroblast growth factor 10 (Homo sapiens) (UniProt O15520). Nature of the test: FGF10 binders on small-molecule microarrays, primary screen, biochemical, small-molecule microarray, 635 nm fluorescence (AID 1102). The conditions noted are these: FGF10 binding, fluorescence 635 nm, higher = more signal.
Sequence of Fibroblast growth factor 10 (Homo sapiens) (O15520 whole entry, looked up): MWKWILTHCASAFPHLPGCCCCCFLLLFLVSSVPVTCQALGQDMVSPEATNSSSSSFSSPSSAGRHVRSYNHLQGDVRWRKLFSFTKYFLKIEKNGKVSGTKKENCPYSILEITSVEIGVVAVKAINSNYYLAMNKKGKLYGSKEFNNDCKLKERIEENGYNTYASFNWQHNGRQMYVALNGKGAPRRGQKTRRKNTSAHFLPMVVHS
The test system of test [6] is glycogen synthase kinase-3 (GSK3A per assay name; protocol says GSK3B). Nature of the test: GSK3 binders on small-molecule microarrays, primary screen, biochemical, small-molecule microarray, 635 nm fluorescence, GSK3A (AID 1103). Also: the record names both GSK3A and GSK3B. The conditions noted are these: small-molecule microarray binding, fluorescence 635 nm; higher = more signal.
Test [7] addresses Epidermal growth factor receptor (Homo sapiens) (UniProt P00533). As to the kind of experiment: EGFR binders on small-molecule microarrays, primary screen, biochemical, small-molecule microarray, 635 nm fluorescence (AID 1104).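 Also: score merges 667 nm emission intensity with spot signal to noise over triplicate slides.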 The following applies: EGFR binding, higher = more signal.
The target of test [8] is Follistatin-related protein 3 (Homo sapiens) (UniProt O95633). As to the kind of experiment: FSTL3 binders on small-molecule microarrays, primary screen, biochemical, small-molecule microarray, 635 nm fluorescence (AID 1105).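 Also: score merges emission near 667 nm and signal to noise per printed spot across three slides.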 The following applies: FSTL3 binding, higher = more signal.
Sequence of Follistatin-related protein 3 (Homo sapiens) (O95633 whole entry, looked up): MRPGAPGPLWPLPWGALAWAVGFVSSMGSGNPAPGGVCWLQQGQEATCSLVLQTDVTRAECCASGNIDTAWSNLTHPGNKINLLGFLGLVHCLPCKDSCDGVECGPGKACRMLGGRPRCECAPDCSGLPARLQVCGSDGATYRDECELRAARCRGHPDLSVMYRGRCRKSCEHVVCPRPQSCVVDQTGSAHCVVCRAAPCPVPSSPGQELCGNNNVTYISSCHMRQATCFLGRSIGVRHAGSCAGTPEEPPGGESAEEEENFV
For test [9], the target named is Dickkopf-related protein 1 (Homo sapiens) (UniProt O94907). Nature of the test: DKK1 binders on small-molecule microarrays, primary screen, biochemical, small-molecule microarray, 635 nm fluorescence scan (AID 1106).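 Also: score merges emission near 667 nm with signal to noise over three replicate slides.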 The following applies: DKK1 binding, higher = more signal.
Sequence of Dickkopf-related protein 1 (Homo sapiens) (O94907 whole entry, looked up): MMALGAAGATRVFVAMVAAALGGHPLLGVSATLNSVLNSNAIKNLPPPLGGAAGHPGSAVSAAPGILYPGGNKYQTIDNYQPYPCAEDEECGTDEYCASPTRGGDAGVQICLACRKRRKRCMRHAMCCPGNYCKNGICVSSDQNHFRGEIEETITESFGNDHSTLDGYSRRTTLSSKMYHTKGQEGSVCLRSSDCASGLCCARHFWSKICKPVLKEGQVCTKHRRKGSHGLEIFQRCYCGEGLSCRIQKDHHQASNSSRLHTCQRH
The subject of test [10] is Inhibin beta A chain (activin A). Nature of the test: INHBA (activin A) binders on microarrays, primary screen, biochemical, small-molecule microarray, 635 nm fluorescence scan (AID 1107).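 Also: mouse activin A protein probed at 4.33 µg/mL on printed slides; score merges bound-protein fluorescence near 667 nm with spot signal-to-noise.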 The following applies: small-molecule microarray binding, higher = more signal.
Test [11] has as its system Human papillomavirus type 1a protein E7 (residues 44-93). As to the kind of experiment: HPV1a E7 fragment binders on microarrays, primary screen, biochemical, small-molecule microarray, residues 44-93, 635 nm fluorescence (AID 1108).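 Also: E7 fragment applied at 1 µg/mL in TBST for 1 h at 4 C; score combines spot fluorescence with its signal to noise ratio.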 The conditions noted are these: small-molecule microarray binding, fluorescence 635 nm; higher = more signal.
The nature of test [12]: modulators of HCV replicon luciferase signal, primary screen, HCV replication inhibitor project, Huh7 cells, luciferase reporter (AID 1109).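 Also: huh7 hepatoma cells harbouring a luciferase neomycin HCV replicon reporter; luciferase luminescence as measure of HCV replicon replication; test concentration not given here.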 The conditions noted are these: 48 h, higher = more signal.
Test [13] addresses Left-right determination factor 2 (Homo sapiens) (UniProt O00292). As to the kind of experiment: LEFTY2 binders on small-molecule microarrays, primary screen, biochemical, small-molecule microarray, 635 nm fluorescence scan (AID 1110). The conditions noted are these: LEFTY2 binding, higher = more signal.
Test [14] concerns the target Calmodulin-1 (Homo sapiens) (UniProt P0DP23). Nature of the test: CALM1 binders on microarrays, EGTA buffer, profiling panel, biochemical, small-molecule microarray, Cy5-labelled CALM1 (AID 1111).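 Also: labelled calmodulin applied in Tris saline Tween buffer holding calcium plus EGTA and DTT.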 The conditions noted are these: Cy5-CALM1 binding fluorescence, higher = more signal.
The target is the same in test [15]. Nature of the test: calcium-bound CALM1 binders on microarrays, profiling panel, artefact control for SMM control-protein annotation, biochemical, small-molecule microarray, Cy5-labelled CALM1, plus calcium (AID 1112).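 Also: score merges spot fluorescence with signal to noise from triplicate slides.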 The following applies: Cy5-CALM1 binding fluorescence, higher = more signal.
Test [16] is described as follows: small-molecule microarray binders of probe aWnt5a, primary screen, biochemical, biotinylated probe, 635/667 nm fluorescence (AID 1113).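 Also: score merges 667 nm fluorescence intensity with signal-to-noise per printed feature.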 The conditions noted are these: higher = more signal.
Test [17] can be described thus: small-molecule microarray binders of probe aShh, primary screen, biochemical, biotinylated probe, 635/667 nm fluorescence (AID 1114).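 Also: probe is biotin-labelled aShh protein from a stem cell growth factor screen; measures binding of labelled protein to compounds printed on the slide; score merges feature fluorescence at 667 nm with signal-to-noise.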 The following applies: higher = more signal.
A short description of test [18]: small-molecule microarray binders of probe aNog, primary screen, biochemical, biotinylated probe, 635/667 nm fluorescence (AID 1115).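 Also: probe is biotinylated aNog protein used at 0.15 µg/mL for 1 h at 4 C; z-score combines 667 nm fluorescence of each spot with its signal to noise.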 The following applies: higher = more signal.
Test [19] deals with Torsin-1A-interacting protein 1 (Homo sapiens) (UniProt Q5JTV8). As to the kind of experiment: LAP1 binders from COS7 cell lysate, primary screen, small-molecule microarray, 635/667 nm fluorescence (AID 1116). The following applies: COS7-hLAP1 lysate binding, 635 nm fluorescence, higher = more signal.
Sequence of Torsin-1A-interacting protein 1 (Homo sapiens) (Q5JTV8 whole entry, looked up): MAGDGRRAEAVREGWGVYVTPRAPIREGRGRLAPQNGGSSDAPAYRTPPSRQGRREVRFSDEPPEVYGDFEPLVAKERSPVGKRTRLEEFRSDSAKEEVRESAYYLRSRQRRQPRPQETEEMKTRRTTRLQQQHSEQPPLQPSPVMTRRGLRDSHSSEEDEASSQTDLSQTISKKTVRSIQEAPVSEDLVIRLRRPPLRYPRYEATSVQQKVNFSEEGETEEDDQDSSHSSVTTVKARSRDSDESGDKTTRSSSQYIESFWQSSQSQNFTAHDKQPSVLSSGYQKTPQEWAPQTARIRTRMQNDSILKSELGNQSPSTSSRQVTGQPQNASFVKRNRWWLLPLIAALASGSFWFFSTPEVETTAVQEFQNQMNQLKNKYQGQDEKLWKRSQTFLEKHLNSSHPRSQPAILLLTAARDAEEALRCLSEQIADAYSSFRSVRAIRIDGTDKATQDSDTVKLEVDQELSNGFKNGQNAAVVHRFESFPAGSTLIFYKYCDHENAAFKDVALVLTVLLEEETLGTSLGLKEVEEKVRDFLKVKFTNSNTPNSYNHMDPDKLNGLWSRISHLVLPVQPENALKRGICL
Test [20] addresses Alpha-bungarotoxin (Bungarus multicinctus) (UniProt P60615). As to the kind of experiment: alpha-bungarotoxin binders on microarray, profiling panel, artefact control for SMM control protein annotation, biochemical, small-molecule microarray, Alexa647 label, 635/667 nm fluorescence (AID 1117). The following applies: alpha-BTX-A647 binding fluorescence, higher = more signal.

Sequence of Alpha-bungarotoxin (Bungarus multicinctus) (P60615 whole entry, looked up): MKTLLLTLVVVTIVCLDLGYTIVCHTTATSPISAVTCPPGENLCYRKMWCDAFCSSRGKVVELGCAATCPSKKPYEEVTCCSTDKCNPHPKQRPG
Sequence of Left-right determination factor 2 (Homo sapiens) (O00292 whole entry, looked up): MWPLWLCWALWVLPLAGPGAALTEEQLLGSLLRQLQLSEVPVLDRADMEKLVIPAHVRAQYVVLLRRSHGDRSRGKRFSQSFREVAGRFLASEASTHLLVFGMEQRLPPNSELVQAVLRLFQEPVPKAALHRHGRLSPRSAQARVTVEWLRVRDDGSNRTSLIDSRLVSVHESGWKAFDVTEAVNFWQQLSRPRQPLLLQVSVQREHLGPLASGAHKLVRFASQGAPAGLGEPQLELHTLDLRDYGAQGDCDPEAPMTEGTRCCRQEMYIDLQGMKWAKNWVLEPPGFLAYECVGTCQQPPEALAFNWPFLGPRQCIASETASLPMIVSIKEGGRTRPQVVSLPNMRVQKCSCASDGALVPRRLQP
Sequence of Epidermal growth factor receptor (Homo sapiens) (P00533 whole entry, looked up): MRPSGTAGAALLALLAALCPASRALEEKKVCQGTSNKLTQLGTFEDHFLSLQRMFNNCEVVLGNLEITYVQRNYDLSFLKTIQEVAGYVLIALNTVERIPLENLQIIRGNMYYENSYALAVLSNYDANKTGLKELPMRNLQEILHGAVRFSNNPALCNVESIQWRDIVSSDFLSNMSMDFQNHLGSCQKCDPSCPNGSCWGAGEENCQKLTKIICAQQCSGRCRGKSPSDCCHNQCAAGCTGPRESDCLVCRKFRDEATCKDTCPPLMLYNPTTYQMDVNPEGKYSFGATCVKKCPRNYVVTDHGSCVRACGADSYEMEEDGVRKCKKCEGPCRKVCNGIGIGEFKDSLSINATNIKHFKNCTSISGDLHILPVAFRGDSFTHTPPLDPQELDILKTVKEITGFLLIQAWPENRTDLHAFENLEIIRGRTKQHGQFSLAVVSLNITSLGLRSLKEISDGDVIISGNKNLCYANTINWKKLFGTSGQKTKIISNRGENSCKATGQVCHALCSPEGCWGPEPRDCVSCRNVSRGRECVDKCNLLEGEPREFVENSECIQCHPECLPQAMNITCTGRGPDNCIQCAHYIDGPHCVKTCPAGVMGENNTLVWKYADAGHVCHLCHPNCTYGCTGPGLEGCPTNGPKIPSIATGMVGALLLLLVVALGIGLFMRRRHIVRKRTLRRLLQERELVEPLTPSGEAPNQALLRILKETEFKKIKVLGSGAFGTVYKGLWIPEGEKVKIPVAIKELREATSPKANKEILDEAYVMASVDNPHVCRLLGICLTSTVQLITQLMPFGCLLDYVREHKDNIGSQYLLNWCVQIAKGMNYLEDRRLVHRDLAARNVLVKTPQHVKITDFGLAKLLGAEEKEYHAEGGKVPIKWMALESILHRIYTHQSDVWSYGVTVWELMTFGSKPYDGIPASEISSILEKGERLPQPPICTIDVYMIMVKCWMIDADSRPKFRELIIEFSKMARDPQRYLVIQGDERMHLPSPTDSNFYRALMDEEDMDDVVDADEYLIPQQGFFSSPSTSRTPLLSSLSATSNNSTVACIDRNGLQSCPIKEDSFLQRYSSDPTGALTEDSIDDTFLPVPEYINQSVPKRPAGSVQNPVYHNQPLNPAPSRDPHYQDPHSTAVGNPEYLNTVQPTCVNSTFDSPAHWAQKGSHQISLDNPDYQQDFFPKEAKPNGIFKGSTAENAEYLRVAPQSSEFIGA

Turning to `CN(C)CCCC[C@@H]1NC(=O)[C@@H]2C[C@H](C(=O)NCCCCCNC(=O)CS)[C@H](c3cccc(OCCO)c3)N2C1=O`, the composite z-score was 1.72 in [1]; -0.08 in test [2]; -0.305 in test [3]; 0.551 in [5]; 0.684 in test [6]; 0.35 in test [7]. For the same molecule, the composite z-score is 0.356 in test [8]; 1.08 in test [9]; 0.995 in test [10]; -0.0825 in [11]; 1 in test [13]; 0.497 in test [14]. The composite z-score is 0.843 in test [15]; -0.034 in test [16]; 0.213 in [17]; -0.255 in [18]; -0.304 in [19]; 0.4 in [20]. Also, the z-score was -3.22 (inactive) in test [4] and 1.94 in test [12].
As to `COc1ccc([Si](C)(C)[C@H]2[C@H](CC(=O)N3Cc4ccccc4C[C@H]3CO)O[C@@]3(C(=O)N(Cc4cccc(N5C(=O)COc6ccccc65)c4)c4ccccc43)[C@@H]2C)cc1`, the composite z-score was 1.18 in test [1]; -0.225 in [2]; -0.261 in [3]; 0.818 in test [5]; 0.52 in [6]; 1.13 in test [7]. Besides, the composite z-score came out at 1.26 in test [8]; 1.12 in [9]; 1.23 in test [10]; 0.354 in [11]; 0.818 in [13]; 0.191 in test [14]. Moreover, the composite z-score in [15] was -0.185; in test [16], 0.0094; in [17], 0.0637; in test [18] it was -0.0118; in test [19] it was 0.7; in test [20], 1.87. The z-score in test [4] was -1.72 (inactive); in test [12], -3.73.
Take `CO[C@H]1O[C@H](CO)[C@@H](OC(=O)CCc2ccccc2)[C@@H]2OC(=O)[C@H](Cc3ccccc3)C/C=C/C[C@@H](Cc3ccccc3)C(=O)O[C@@H]12`: the composite z-score in test [1] was 0.489; in test [2], -0.332; in test [3] it was 0.268; in test [5], -0.135; in test [6], -1.24; in test [7], -0.938. Further, the composite z-score was -0.861 in test [8]; -0.844 in [9]; 1.17 in test [10]; -0.673 in test [11]; -0.0637 in test [13]; -0.879 in [14]. Also, the composite z-score in [15] was -0.123; in test [16] it was -0.106; in [17], -0.471; in test [18], 0.248; in test [19] it was 0.108; in test [20], -0.75. Also, the z-score is -0.87 (inactive) in test [4] and -1.31 in test [12].
Regarding `COCCCNC(=O)[C@@]1(Cc2ccccc2CN=[N+]=[N-])COC(c2ccc(OCCCO)cc2)=N1`, the composite z-score is 1.59 in test [1]; 1.28 in [2]; 1.39 in test [3]; 1.38 in test [5]; 0.266 in [6]; -0.474 in test [7]. Further, the composite z-score was -0.0087 in test [8]; -1.58 in test [9]; 0.731 in test [10]; 0.989 in [11]; -0.645 in [13]; 1.78 in test [14]. Further, the composite z-score stood at 0.96 in test [15]; 0.299 in test [16]; 0.454 in test [17]; 1.75 in test [18]; 2.45 in test [19]; 0.911 in [20]. The z-score is -0.807 (inactive) in test [4] and -1.97 in test [12].
Take `COC(=O)c1c2oc(c1C(=O)OC)C(=O)N[C@@H](C(C)C)Cn1nncc1C1(CCCCC1)NC(=O)N[C@H](CO)CC2`: the composite z-score in test [1] is 1.54; in test [2], -0.212; in test [3] it was 0.0273; in [5] it was -0.0613; in [6], -0.96; in [7], -0.193. Besides, the composite z-score in [8] is -0.232; in test [9] it was -0.074; in test [10] it was 0.31; in test [11] it was -0.683; in test [13] it was -0.0834; in test [14], 0.401. The composite z-score was -0.102 in test [15]; -0.148 in test [16]; 0.0899 in test [17]; -0.0207 in [18]; 0.368 in test [19]; 1.29 in test [20]. The z-score in [4] was -1.44 (inactive); in [12] it was 0.862.
